From the emibetuzumab library of Makowski et al. (2022)
Some of the results follow. How many sequences the whole screen found active is unknown.

B1: VH:VL chains; a variant is named by its letters at X, in order (parent)
chain 1: QVQLVQSGAEVKKPGASVKVSCKASGYTFTDYXMHWVRQAPGQGLEWMGXVNPNXXXTTYNQKFEGRVTMTTDTSTSTAYMELRSLRSDDTAVYYCARXNXLDXWGQGTTVTVSS
chain 2: DIQMTQSPSSLSASVGDRVTITCSVSSSVSSIYLHWYQQKPGKAPKLLIYSTSNLASGVPSRFSGSGSGTDFTLTISSLQPEDFATYYCQVYSGYPLTFGGGTKVEIK

Variants of: B1
Assay: yeast display scFab, FACS + sequencing
Conditions: with MET
Procedure, shortened: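 For FACS, yeast displaying a heavy-chain CDR mutant scFab library were labelled with 1 nM HGFR-Fc and anti-Myc (PBSB, 1% milk, 3 h, room temperature), and the top 50% antigen-positive cells were gated. Input and round-3 sorted populations were deep sequenced in two replicates. The binding call was positive for sequences occurring in both antigen-positive samples and negative for sequences occurring only in input.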

Variant	antigen binding call
DTGGGDLA	no binding
YKRGSSVS	binds
YARAGSVS	no binding
YRRGGSVS	binds
VEEEGSVS	no binding
VRRGSSVS	binds
YRRGSSVS	binds
DTGTGDGV	no binding
YRRGGAVS	binds
DTKAAAVV	no binding
DRAGDSLV	binds
DRRGDSLV	no binding
VRAGDYLV	no binding
DRAGDYLY	no binding
SRAGDYLV	no binding
DRAGDYLV	binds
DRAGDDWV	no binding
FRAGDYLV	binds
ARAGDYLV	no binding
SAREGDWV	no binding
SAARDAVA	no binding
FAGGGDVY	no binding
VRTEDDVF	no binding
FKGTDSSD	no binding
FRGRGFSV	no binding

Variant	antigen binding call
FRGGASSD	binds
FKGKSSSD	no binding
FRGRGSSD	binds
FRGRGASV	binds
FRGRGAWD	binds
DAKEGDVV	no binding
VEGGGAGV	no binding
DAGGADGV	no binding
FRGRGASD	binds
FAGRGYSD	no binding
FRKGDASD	no binding
DGGKNAVA	no binding
VAGTGASD	no binding
FRGRSSLA	binds
FRTRSSLA	binds
VEGEDAGA	no binding
YRRGSSGA	binds
YTRGGSGA	no binding
YRRGGSGA	binds
FRRGSSGA	binds
DAKEGSSA	no binding
DGGKNDVV	no binding
VEGTSAGD	no binding
YRTRGAGA	binds
FRTRDAAA	binds

Variant	antigen binding call
FRTRGVGA	no binding
FRGRDYAA	no binding
VRTRGDGA	no binding
FRTRGAAA	binds
YTTRGAGA	no binding
FTTRGAVA	no binding
YRTRSAAA	binds
SEARSDAS	no binding
DKEGGDVD	no binding
DATGGDGS	no binding
SKGRSDAV	no binding
SETGNVWF	no binding
YRTRGAAA	binds
YRTRGAWA	binds
VRTRGYLA	no binding
YATRGAAA	no binding
YRTRGALA	binds
VTGTGAVY	no binding
DGRGNSGD	no binding
YKRRNSGD	no binding
VGRGNSGD	no binding
YGRGNSGD	binds
YEGTGSGD	no binding
YKRGGSGD	binds
YKRGSSGD	binds

Variant	antigen binding call
STGGGDGV	no binding
STAGSASD	no binding
YRRGSALS	binds
YRRGGSLS	binds
YRRGSSLS	binds
DARGGSLS	no binding
YEGTGSLS	no binding
VKGASDGA	no binding
YKRGSFGA	no binding
YKRGSSGA	binds
VTRGDSGA	no binding
VTRGASGA	no binding
YKEKGDGA	no binding
VKRGSSGA	binds
YKRGSDGA	binds
DAGGGSSD	no binding
SETTDAGV	no binding
STKRSFWA	no binding
VTGTGSVD	no binding
YRGKDSVD	binds
YKGKDSVD	no binding
YRGESAVD	binds
DTGTGSVD	no binding
YRGTGSVD	binds
YRGEASVD	binds

Variant	antigen binding call
DAEKDSGA	no binding
VTKESAAV	no binding
YRGKASVD	binds
DEGGTSVD	no binding
YRGKSSVD	binds
YRTKAAVD	binds
YRGGTSVD	binds
YGGKNSVD	no binding
VTGTSDVA	no binding
VTGGDDWF	no binding
DREGDYLY	no binding
YRGKAAVD	binds
YAGAAAVD	no binding
VTGGDSVD	no binding
YTGGDSVD	binds
YTGGDSVA	no binding
DAGTDAGD	no binding
YRTGDSSA	binds
DRAGDSSA	no binding
YRAGDSSA	binds
YRTGDSAA	binds
DRAGDDLA	no binding
SAAGGAAD chain 1 L45S	no binding
DTREGDVY	no binding
VKERGDGV	no binding

Variant	antigen binding call
FARENFLA chain 1 V51A	no binding
VAKADDWF	no binding
YRTRSAWD	binds
YRTRSAGD	binds
YRGRSAWD	binds
YAGRAAWD	no binding
YRTRAAWD	binds
YGTRSAAD	no binding
SEEEGDWV	no binding
AKEADDVA	no binding
YTGTSDLV	no binding
VTTKSDSV	no binding
VTTRADVA	no binding
VRRRGAGD	binds
VEEEGAGD	no binding
VRRRGSGD	binds
VEKEGAGD	no binding
FRRRGSGD	binds
VGGGGDGS	no binding
DTTGGDGV	no binding
SEKKSAGA	no binding
YEGGGDWF	no binding
YGARGAAF	no binding
YRAGGAAF	binds
VKGKGAAF	no binding

Variant	antigen binding call
YRGGGAAF	binds
YRGKGAAF	binds
YRGGDAAF	binds
FAGGGDAV	no binding
VRGGGDAA	no binding
VRAGGDAV	binds
VRTKADAV	no binding
VRERGDAA	no binding
VRAGGDAA	binds
VRAGDDAV	no binding
YRRGDAAF	binds
YRKGGAWF	binds
YRRGGAGF	binds
YRRESAGF	binds
DRRGDDVF	no binding
VAEKDDGS	no binding
SGGTGDVF	no binding
FTGEADAS	no binding
AARADSWV	no binding
YRKGGAGF	binds
YRRGSSGF	binds
YRRGSAGF	binds
ARRGGSGF	no binding
YRRGDAGF	binds
YAGGDDGA	no binding

Variant	antigen binding call
SETTDSSA	no binding
DAGGGYGV	no binding
AGERNVAS	no binding
YRRGGALV	binds
YRRKGALV	binds
YRRKGASV	binds
ATKAASWV	no binding
FRGGGSGS	binds
FRGGSSGS	binds
FRGGDYGS	no binding
ATTGGDWD	no binding
YRKRGAGA	binds
YRKRGAAA	binds
VTGEDAGS	no binding
YKGRGAAS	binds
YAGRGDAS	no binding
YRGGGDVS	binds
YKTGGASS	binds
YRGKGALS	binds
YAGRGSAS	no binding
YTGTSDVS	no binding
YRERSDVS	no binding
YTGTSDVY	no binding
FTRGADAV	no binding
DAGGDDVY	no binding

Variant	antigen binding call
YKGRGAVS	binds
YKGRGALS	binds
YAGRGDVS	no binding
YKGEGFSS	no binding
VRGRGALS	binds
YKTRGAVS	no binding
YKGRGASS	binds
VETEGAVY	no binding
DKEGGDGV	no binding
AATTDSGV	no binding
VREGDDAV	no binding
YRGRGALS	binds
DRGGGDAS	no binding
DRAGDDGS	no binding
YRGGSDGS	binds
YRGKSDGS	no binding
YRGGGALS	binds
